{
  "source": "the OligoGym collection",
  "data": [
    {"biological_target": "ARHGAP5", "assay": "pooled miR-30 sensor sort-seq; sequence = guide strand", "conditions": "shRNA", "values": [
      {"sequence": "TTTCTTAACAATTTCTTTCAAG", "sensor-assay potency score (higher = more potent)": -0.634},
      {"sequence": "TCAAATAACAAAATCAGCCAGA", "sensor-assay potency score (higher = more potent)": -0.237},
      {"sequence": "TTCTACAACAAATTTCATGTTT", "sensor-assay potency score (higher = more potent)": -0.238},
      {"sequence": "ATGATCTTGATCAAACTGCTTT", "sensor-assay potency score (higher = more potent)": -0.663},
      {"sequence": "TAAGGTTGCATGCAGCAGCAGC", "sensor-assay potency score (higher = more potent)": -0.593},
      {"sequence": "TAGTAGACAGAAACTCTCGATT", "sensor-assay potency score (higher = more potent)": -0.0895},
      {"sequence": "TTTAGTTATCTACACCGACTGC", "sensor-assay potency score (higher = more potent)": -0.686},
      {"sequence": "TTTTTGTCCAAATCCAGCCTGT", "sensor-assay potency score (higher = more potent)": -0.169},
      {"sequence": "TGAAGTATACTACTGAACCCTG", "sensor-assay potency score (higher = more potent)": -0.25},
      {"sequence": "TACAAGACCATCATAGATCTTT", "sensor-assay potency score (higher = more potent)": 0.493},
      {"sequence": "TTGCACAACATTATCAACTCAC", "sensor-assay potency score (higher = more potent)": 0.731},
      {"sequence": "TTTAGCCACAAGCATGTCCTTG", "sensor-assay potency score (higher = more potent)": -0.792},
      {"sequence": "TTTATGTTGCTGACTAACCCTG", "sensor-assay potency score (higher = more potent)": -0.695},
      {"sequence": "TTATGTTGCTGACTAACCCTGT", "sensor-assay potency score (higher = more potent)": 0.477},
      {"sequence": "TTTGAATATTGTCTTGGTCAGT", "sensor-assay potency score (higher = more potent)": -0.551},
      {"sequence": "TAGATTGATATTATGATCTTGA", "sensor-assay potency score (higher = more potent)": 1.05},
      {"sequence": "TAAACCTCTCCAGTCATGCTTA", "sensor-assay potency score (higher = more potent)": -0.431},
      {"sequence": "TTTCTTTCAAACAACATCCCAA", "sensor-assay potency score (higher = more potent)": 0.179},
      {"sequence": "TTTTATTTCATTATGGACCATA", "sensor-assay potency score (higher = more potent)": -0.301},
      {"sequence": "TTCTATAGTATGACTTGGCTTT", "sensor-assay potency score (higher = more potent)": 0.162},
      {"sequence": "TAATTGTGGTTGTATCAGCTGA", "sensor-assay potency score (higher = more potent)": -0.356},
      {"sequence": "TAGTAGTAGACAGAAACTCTCG", "sensor-assay potency score (higher = more potent)": 0.344},
      {"sequence": "TTCTACACTATACTAAATGTGT", "sensor-assay potency score (higher = more potent)": -0.488},
      {"sequence": "TTGCTTTTTGTCCAAATCCAGC", "sensor-assay potency score (higher = more potent)": -1.64}
    ]},
    {"biological_target": "ARHGEF15", "assay": "pooled miR-30 sensor sort-seq; sequence = guide strand", "conditions": "shRNA", "values": [
      {"sequence": "TTGCGCTCAGCAGTGGAGCGGT", "sensor-assay potency score (higher = more potent)": -0.34},
      {"sequence": "TTGCTGGAGGAGTATTCTGAGG", "sensor-assay potency score (higher = more potent)": -1.94},
      {"sequence": "TTGGAGTAGTCGGTGGGTGGGG", "sensor-assay potency score (higher = more potent)": -0.515},
      {"sequence": "TAACTCAGTCAGCTCTCCCTGG", "sensor-assay potency score (higher = more potent)": -0.77},
      {"sequence": "TTGCACAGCCGGAAGCTCCTGC", "sensor-assay potency score (higher = more potent)": -0.0952},
      {"sequence": "TATTCTGAGGAGCTTCATCAGG", "sensor-assay potency score (higher = more potent)": -0.865},
      {"sequence": "TTTCGGGGTAGTTCTTGTGGAG", "sensor-assay potency score (higher = more potent)": -0.734},
      {"sequence": "TTGCTAGAAACCGCTCGCTGAC", "sensor-assay potency score (higher = more potent)": -1.26},
      {"sequence": "ACATAATCCACATACACCGAGA", "sensor-assay potency score (higher = more potent)": -1.37},
      {"sequence": "TAGGATGTGAGGACAACGGCAG", "sensor-assay potency score (higher = more potent)": 0.25},
      {"sequence": "TGATCTTGCTGACAGCACCCAG", "sensor-assay potency score (higher = more potent)": -1.42},
      {"sequence": "TTGTGGAGAGGAGCCATTGTGG", "sensor-assay potency score (higher = more potent)": -1.62}
    ]},
    {"biological_target": "ARIH1", "assay": "pooled miR-30 sensor sort-seq; sequence = guide strand", "conditions": "shRNA", "values": [
      {"sequence": "TTTAATTGCATGAGCACTCTAG", "sensor-assay potency score (higher = more potent)": -0.104},
      {"sequence": "TTAACAGTCGATTGCACTCTAC", "sensor-assay potency score (higher = more potent)": -0.996},
      {"sequence": "TAGCGGTTACAGTTGTACCAGG", "sensor-assay potency score (higher = more potent)": -0.854}
    ]}
  ]
}
